According to PubChem BioAssay (NCATS):
Inconclusive results are not listed. A number with no mark means an inactive call. Activity calls are given as the source filed them. Calls follow the shape of the dose curve; as a rule, active = well fitted cell-killing curve with a large enough effect; inconclusive = small, poorly fitted or top-dose-only effect, or effect the other way; inactive = no such curve, though single readings can be large or run the other way.

Assay: qHTS assay to identify small molecule inhibitors of chordoma cells - UCH-1 (AID 1259355); also: nearly all actives have a fitted effect of over 55% in size
Conditions: UCH-1 chordoma viability, CellTiter-Glo, 48 h, combination; series mostly up to 46.1 µM; activity, negative = inhibition: at the top concentration
Source text: NIH Chemical Genomics Center [NCGC]
Chordoma is a rare and slow growing tumor that can occur anywhere along the spine, from the base of the skull to the tailbone. Current treatment options for chordoma is surgery and radiation therapy for those who are not candidates for surgery. But chordomas tend to return in the same location or surrounding areas of the original tumor after surgery and/or radiation. Chemotherapy can slow down the progression of the tumor. As chordoma is slow growing, the general cytotoxic agents that kill fast growing cells are ineffective, and some patients have been reported to respond to molecularly targeted drugs.
NCATS Pharmaceutical Collection (NPC) containing approximately 3000 clinically approved and investigational drugs were used to screen at 15 concentrations in a chordoma cell lines, UCH-1, to identify small molecule compounds that can inhibit chordoma cell growth.
NCGC Assay Protocol Summary:
Human chordoma cell line UCH-1 was dispensed at 800 per well in 4uL of culture medium into white solid bottom 1536-well plates (Corning Life Sciences, Corning, NY) using a Multidrop Combi (Thermo Scientific, Waltham, MA) dispenser. The assay plates were incubated at 37 C and 5% CO2 for an overnight, and then 23nL of compounds dissolved in DMSO and positive control were transferred using a Pintool station (Wako, San Diego, CA). Compound treatment was followed by the addition of 1uL of the combination compounds (1uM Auranofin, 500nM each of Camptothecin, Doxorubicin, Rubitecan, and Topotecan) and assay medium to each well of the assay plates using Flying Reagent Dispenser (FRD, Aurora Discovery, San Diego, CA). The assay plates were incubated at 37 C and 5% CO2 for 48hr. Then 5uL of CellTiter-Glo reagent (Promega Corporation, Madison, WI) was added to each well of the assay plates using FRD. After 30min incubation at room temperature, the luminescence signal was quantified using a ViewLux plate reader (PerkinElmer, Shelton, CT).
% is scaled to controls: 0 for no effect and ±100 for the full control effect; potency is read from the fitted curve at half-maximal effect.

Structure (SMILES) | activity, negative = inhibition | Potency
CNc1ccc(C(=O)CC(O)CCC(C)C2OC(=O)CC(O)CC(=O)CC(O)CC(O)CC(O)CC(O)CC3(O)CC(O)C(C(=O)OC)C(CC(O[C@@H]4O[C@H](C)[C@@H](O)[C@H](N)[C@@H]4O)/C=C/C=C/C=C/C=C/C=C/C=C/C=C/C2C)O3)cc1 (stereo not given in full) | -3.28% [at 46.1 µM, with auranofin plus four topoisomerase inhibitors] | 
CC(C)(C)c1cc(O)ccc1O |  | inactive
CCOP(=O)(OCC)O/C(=C/Cl)c1ccc(Cl)cc1Cl | -1.6% [at 46.1 µM, with auranofin plus four topoisomerase inhibitors] | 
CCOc1ccc2c3c1O[C@H]1[C@@H](O)C=C[C@H]4[C@@H](C2)N(C)CC[C@@]341 | -7.7% | 
COc1cc2c(cc1OC)[C@@]13CCN4CC5=CCO[C@H]6CC(=O)N2[C@H]1[C@H]6[C@H]5C[C@H]43 | -12% | 
Clc1ccc(C2(Cn3cncn3)OCCO2)c(Cl)c1 | -8.36% [at 46.1 µM, with auranofin plus four topoisomerase inhibitors] | 
CCCCNCC(O)c1ccc(O)cc1 (stereo not given) | -14.1% | 
CC(=O)[C@H]1CC[C@H]2[C@@H]3CC[C@@H]4C[C@H](O)CC[C@]4(C)[C@H]3CC[C@]12C | -7.54% | 
O=C1C[C@@H]2OCC=C3CN4CC[C@]56c7ccccc7N1[C@H]5[C@H]2[C@H]3C[C@H]46 (tested in a mixture with another compound) |  | inactive
C[N+]1(C)[C@@H]2CC[C@H]1CC(OC(=O)c1c[nH]c3ccccc13)C2 (stereo not given in full) | -4.45% [at 46.1 µM, with auranofin plus four topoisomerase inhibitors] | 
O=c1c2ccccc2[se]n1-c1ccccc1 | 5.12% | 
CC(=O)OC1CN2CCC1CC2 (stereo not given) | -12.7% [at 46.1 µM, with auranofin plus four topoisomerase inhibitors] | 
FC(F)OC(F)(F)C(F)Cl (stereo not given) | -14.3% | 
CCC1(C)CC(=O)NC(=O)C1 | -16.7% [at 20.6 µM] | 
F/C(COc1ccc2c(c1)[nH]c1ccccc12)=C1/CN2CCC1CC2 | -7.49% [at 46.1 µM, with auranofin plus four topoisomerase inhibitors] | 
CCNC(C)Cc1cccc(C(F)(F)F)c1 (stereo not given) | 17.2% | 
O=C1OC2(c3cc(Br)c(O)cc3Oc3c2cc(Br)c(O)[c]3[Hg])c2ccccc21 (stereo not given) | -34.9% [at 20.6 µM, with auranofin plus four topoisomerase inhibitors] | 
CCCC(=O)OC(C(Cl)(Cl)Cl)P(=O)(OC)OC (stereo not given) | -31.1% | 
C[C@]12CCC(=O)C=C1C=C[C@@H]1[C@@H]2CC[C@@]2(C)[C@H]1CC[C@@]2(O)CCC(=O)O | -4.44% [at 20.6 µM, with auranofin plus four topoisomerase inhibitors] | 
C=CCC1(C(C)CCC)C(=O)N=C(S)NC1=O (stereo not given) | -17.7% | 

Structure (SMILES) | activity, negative = inhibition | Potency
CC(=O)O[C@H]1C[C@H](O[C@H]2[C@@H](O)C[C@H](O[C@H]3[C@@H](O)C[C@H](O[C@H]4CC[C@@]5(C)[C@H](CC[C@@H]6[C@@H]5C[C@@H](O)[C@]5(C)[C@@H](C7=CC(=O)OC7)CC[C@]65O)C4)O[C@@H]3C)O[C@@H]2C)O[C@H](C)[C@H]1O[C@@H]1O[C@H](CO)[C@@H](O)[C@H](O)[C@H]1O |  | 0.251 µM (active)
CCCCC[C@@H](O)C1C(=O)OC(C)[C@H](O)/C=C/C=C/C=C/C=C/C=C(\C)C(O)C(O)C(O)C[C@H](O)C[C@H](O)C[C@H](O)C[C@H](O)C[C@@H]1O (stereo not given in full) | -2.09% | 
CCCC(C)(COC(N)=O)COC(=O)NC1CC1 (stereo not given) | -3.06% | 
C[N+]1([O-])[C@@H]2CC[C@H]1CC(OC(=O)C(CO)c1ccccc1)C2 (stereo not given in full) | -15.1% [at 20.6 µM, with auranofin plus four topoisomerase inhibitors] | 
CNC(=O)OCC[N+](C)(C)C | 1.44% | 
c1cc2c(c(NC3=NCCN3)c1)CCCC2 | -26.1% | 
CC(N)Cc1ccc(O)cc1 (stereo not given) | -16% | 
C[C@]12CC[C@H]3[C@@H](CC[C@@]45O[C@@H]4C(O)=C(C#N)C[C@]35C)[C@@H]1CC[C@@H]2O | -4.22% | 
Clc1ccc(Cl)cc1 | -29.2% [at 46.1 µM, with auranofin plus four topoisomerase inhibitors] | 
OC[C@@H](O)[C@H]1O[C@@H]2O[C@H](C(Cl)(Cl)Cl)O[C@@H]2[C@H]1O | -6.52% [at 46.1 µM, with auranofin plus four topoisomerase inhibitors] | 
O[C@H]1[C@H]2[C@H](O)CCCN2C[C@H]1O | -9.13% | 
CCCCCc1cc(O)c2c(c1)OC(C)(C)[C@@H]1CCC(C)=C[C@@H]21 | -12% | 
Cn1sc(Cl)cc1=O | -15% | 
C=CCN(C1=NCCN1)c1c(Cl)cccc1Cl | 6.89% | 
O=C(CS(=O)C(c1ccccc1)c1ccccc1)NO (stereo not given) | -15.1% | 
S=C(S)N1CCNCC1 | -15.1% [at 46.1 µM, with auranofin plus four topoisomerase inhibitors] | 
N#CC1(N2CCCCC2)CCCCC1 | -28.5% | 
CC1CCC(C(C)C)C(OC(=O)c2ccccc2N)C1 (stereo not given) | -20.8% | 
C[C@@H](Cc1ccccc1)NCCC(c1ccccc1)c1ccccc1 | -13.2% [at 20.6 µM] | 
[H+].[H+].[Hg+2].[O-]B([O-])[O-].[c-]1ccccc1 |  | 8.91 µM (active)
